Results as given in PubChem BioAssay (Tox21).
A number with no mark means an inactive call. Records with an inconclusive call do not appear. Where a call stands in place of a potency, no number is given. Active and inactive are the calls of the source. Unless noted, calls follow the shape of the dose curve; as a rule, active = well fitted curve in the direction sought with a large enough effect in the repeat runs; inconclusive = weak or mixed curves; inactive = no such curve, though single readings can be large; an effect the other way counts as inactive or inconclusive.

Key:
[1] = qHTS assay to identify small molecule agonists of the estrogen receptor alpha (ER-alpha) signaling pathway in the presence of an antagonist - cell viability counter screen (AID 1259386);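 also: cells exposed to compounds for 22 h at 37 °C before the viability read; nearly all actives have a fitted effect of over 30% in size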; also: potency is read from the fitted curve at half-maximal effect
Outline: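 Steps: 5-day stripped-FBS culture; seed and incubate 24hr; add ICI-182,780 (10.0nM final); pin 15-point compound titration; incubate 22hr at 37C; add CellTiter-Fluor at 21hr; read fluorescence.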

[2] = molecular target: Progesterone receptor (Homo sapiens) (UniProt P06401); test: qHTS assay to identify small molecule agonists of the progesterone receptor (PR) signaling pathway (AID 1346784; calls by dose curve; also: nearly all actives have a fitted effect of over 30% in size)
Outline: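 Agonist qHTS: compounds pinned onto 3,000 PR-UAS-bla HEK 293T cells per well in charcoal-stripped serum medium, 16hr at 37C, then beta-lactamase activity measured by LiveBLAzer FRET fluorescence after 2 hours at room temperature.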

[3] = molecular target: Progesterone receptor (Homo sapiens) (UniProt P06401); test: qHTS assay to identify small molecule antagonists of the progesterone receptor (PR) signaling pathway (AID 1346795; active = well fitted inhibition curve with a large enough effect in the signal ratio in the repeat runs, not every such curve was filed as active; the % refers to the signal ratio; also: potency is read from the fitted curve at half-maximal effect)
Outline: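 Antagonist mode with agonist R5020 at 1 nM final and 16 hr incubation at 37C. Reporter was beta-lactamase driven by UAS in HEK293T (PR-UAS-bla), 2% charcoal-stripped serum; signal from LiveBLAzer FRET substrate, 2 hr at room temperature.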

[4] = qHTS assay to identify small molecule antagonists of the TGF-beta/Smad signaling pathway - cell viability counter screen (AID 1346824); also: nearly all actives have a fitted effect of over 50% in size; also: potency is read from the fitted curve at half-maximal effect
Outline: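 Cytotoxicity counter-screen run in the same wells as the beta-lactamase Smad reporter read: CellTiter-Glo luminescence after 30 min at room temperature. HEK 293T SBE-bla cells had 5 hr compound exposure at 37 C with TGF-beta1 (0.25 ng/mL stock).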

[5] = qHTS assay to identify small molecule agonists of the TGF-beta/Smad signaling pathway - cell viability counter screen (AID 1346829); also: top concentration of the series differs between compounds; nearly all actives have a fitted effect of over 45% in size
Outline: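 After overnight seating at 37 C and 5% CO2, reporter cells got compounds for 5 hr and FRET substrate for 2 hr; cell viability then came from CellTiter-Glo luminescence.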

[6] = qHTS assay to identify small molecule agonists of the TGF-beta/Smad signaling pathway (AID 1346859; active = well fitted activation curve with a large enough effect in the signal ratio in the repeat runs, not every such curve was filed as active; the % refers to the signal ratio; also: series mostly up to about 77 µM)
Outline: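 Fluorescence (ex 405 nm; em 460 and 530 nm) was read 2 h after LiveBLAzer FRET substrate at RT. The preceding compound treatment of overnight-plated SBE-bla HEK293T cells lasted 5 h at 37 C.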

[7] = molecular target: Thyrotropin-releasing hormone receptor (Homo sapiens) (UniProt P34981); test: qHTS assay to identify small molecule antagonists of the thyrotropin-releasing hormone receptor (TRHR) signaling pathway (AID 1346877; active = well fitted inhibition curve with a large enough effect in the repeat runs, not every such curve was filed as active; also: series mostly up to about 51 µM)
Outline: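 Human TRHR in HEK293 cells; inhibition of the intracellular calcium rise triggered by 1 nM TRH was followed by fluorescence over 3 min. Compounds were run at 15 concentrations, three replicates each.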

[8] = molecular target: Thyrotropin-releasing hormone receptor (Homo sapiens) (UniProt P34981); test: qHTS assay to identify small molecule agonists of the thyrotropin-releasing hormone receptor (TRHR) signaling pathway (AID 1346891; calls by dose curve; also: series mostly up to about 58 µM)
Outline: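 Agonist-mode intracellular calcium readout: kinetic fluorescence over 3 min at 1 s intervals after compound addition to TRHR-HEK293 cells (18 h seeded, 2 h dye-loaded at 37 C). Fifteen concentrations, triplicates.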

[9] = Human pregnane X receptor (PXR) small molecule agonists, qHTS cell viability counter screen (AID 1346977); also: nearly all actives have a fitted effect of over 50% in size
Outline: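 Same-well viability read: CellTiter-Fluor added after 23 hr compound exposure, fluorescence measured 1 hr later. Cells were PXR-Luc HepG2 seeded at 2,000/well in 5% charcoal-stripped FBS medium, rested 5 hr before dosing at 37 C.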

[10] = Caspase-3/7 induction in CHO-K1 cells by small molecules, qHTS assay (AID 1346980); also: nearly all actives have a fitted effect of over 15% in size
Outline: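 Luminescent Caspase-Glo 3/7 read (30min, room temperature) quantified apoptosis induction. Cells were wild-type CHO-K1, treated with compound for 17hr at 37 C and 5% CO2.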

[11] = Caspase-3/7 induction in HepG2 cells by small molecules, qHTS cell viability counter screen (AID 1346981); also: nearly all actives have a fitted effect of over 30% in size; also: potency is read from the fitted curve at half-maximal effect
Outline: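 The parent HepG2 line is plated at 2,000 cells per well and rested 5 hr before compound pinning from DMSO stocks. Following a 16-hr treatment at 37 C, a fluorogenic live-cell substrate (CellTiter-Fluor) reports viability after 1 hr.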

[12] = molecular target: Acetylcholinesterase (Homo sapiens) (UniProt P22303); test: Acetylcholinesterase (AChE) small molecule antagonists: colormetric cell-based qHTS assay (AID 1347395; calls by dose curve; also: nearly all actives have a fitted effect of over 30% in size)
Outline: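 Colorimetric readout: DTNB quantifies thiocholine from acetylthiocholine hydrolysed by endogenous AChE of SH-SY5Y cells (2,000/well, plated overnight). Compound pretreatment 30 min, substrate incubation 90 min, both 37 C.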

[13] = qHTS assay to identify small molecule agonists of the progesterone receptor (PR) signaling pathway - cell viability counter screen (AID 1346799; calls by dose curve; also: nearly all actives have a fitted effect of over 45% in size)
Outline: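 Cytotoxicity measured by CellTiter-Glo luminescence (30 min, RT) in the same wells as the PR beta-lactamase agonist read. Those HEK293T cells had 16 h compound treatment at 37 C in 2% charcoal-stripped FBS medium.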

[14] = Caspase-3/7 induction in HepG2 cells by small molecules, qHTS assay (AID 1346978); also: nearly all actives have a fitted effect of over 15% in size
Outline: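 Caspase-3/7 induction was measured by Caspase-Glo 3/7 luminescence (30 min, room temperature) after a 17 hr compound exposure of wild-type HepG2 cells seeded at 2,000 per well and pre-incubated 5 hr.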

[15] = molecular target: Nuclear receptor subfamily 1 group I member 2 (Homo sapiens) (UniProt O75469); test: Human pregnane X receptor (PXR) small molecule agonists, qHTS assay (AID 1346982); also: nearly all actives have a fitted effect of over 35% in size; also: potency is read from the fitted curve at half-maximal effect
Outline: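 After plating in 5% charcoal-stripped FBS and a 5 hr rest, PXR-Luc HepG2 cells received compounds in DMSO. Following 24 hr at 37 C, ONE-Glo was added and light output read.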

[16] = qHTS assay to identify small molecule antagonists of the progesterone receptor (PR) signaling pathway - cell viability counter screen (AID 1346798); also: nearly all actives have a fitted effect of over 50% in size; also: potency is read from the fitted curve at half-maximal effect
Outline: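 Cytotoxicity read as CellTiter-Glo luminescence (30 min, room temperature) in the same wells as the beta-lactamase readout. HEK293T PR-UAS-bla cells in charcoal-stripped 2% FBS received compound and R5020, then 16 h at 37C, 5% CO2.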

[17] = Caspase-3/7 induction in CHO-K1 cells by small molecules, qHTS cell viability counter screen (AID 1346979); also: nearly all actives have a fitted effect of over 35% in size; also: potency is read from the fitted curve at half-maximal effect
Outline: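 Cytotoxicity counter screen: CellTiter-Fluor added to compound-treated wild-type CHO-K1 cells at 16 h (37C, 5% CO2), fluorescence measured 1 h later; same wells as caspase-3/7 measurement.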

Chain of Acetylcholinesterase (Homo sapiens) (P22303 whole entry, looked up): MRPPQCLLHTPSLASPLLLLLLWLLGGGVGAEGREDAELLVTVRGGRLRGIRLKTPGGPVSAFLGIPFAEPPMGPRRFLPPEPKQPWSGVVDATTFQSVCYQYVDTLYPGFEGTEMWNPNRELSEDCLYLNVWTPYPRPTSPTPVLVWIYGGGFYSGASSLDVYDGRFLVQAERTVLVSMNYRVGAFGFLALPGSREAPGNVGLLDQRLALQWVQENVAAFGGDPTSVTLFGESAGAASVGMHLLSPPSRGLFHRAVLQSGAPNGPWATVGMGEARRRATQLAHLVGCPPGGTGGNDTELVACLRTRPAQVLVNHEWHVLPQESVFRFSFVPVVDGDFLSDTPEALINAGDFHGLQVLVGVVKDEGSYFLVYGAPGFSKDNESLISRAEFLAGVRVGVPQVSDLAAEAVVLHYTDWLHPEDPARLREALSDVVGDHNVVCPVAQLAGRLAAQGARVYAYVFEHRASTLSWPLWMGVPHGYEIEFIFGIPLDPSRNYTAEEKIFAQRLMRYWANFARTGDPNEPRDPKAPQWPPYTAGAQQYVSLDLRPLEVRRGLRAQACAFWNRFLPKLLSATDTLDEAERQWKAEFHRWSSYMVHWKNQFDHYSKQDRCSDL
Chain of Thyrotropin-releasing hormone receptor (Homo sapiens) (P34981 whole entry, looked up): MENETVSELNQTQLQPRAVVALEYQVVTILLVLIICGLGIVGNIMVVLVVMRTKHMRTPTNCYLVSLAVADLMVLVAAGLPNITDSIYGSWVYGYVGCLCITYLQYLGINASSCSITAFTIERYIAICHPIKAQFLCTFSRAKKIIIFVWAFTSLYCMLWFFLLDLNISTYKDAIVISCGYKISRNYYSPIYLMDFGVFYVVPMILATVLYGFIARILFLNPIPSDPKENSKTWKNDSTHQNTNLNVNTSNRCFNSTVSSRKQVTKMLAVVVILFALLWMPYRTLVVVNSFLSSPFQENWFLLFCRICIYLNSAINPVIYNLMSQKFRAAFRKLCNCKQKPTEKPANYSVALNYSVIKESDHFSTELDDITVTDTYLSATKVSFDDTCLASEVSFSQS
Chain of Nuclear receptor subfamily 1 group I member 2 (Homo sapiens) (O75469 whole entry, looked up): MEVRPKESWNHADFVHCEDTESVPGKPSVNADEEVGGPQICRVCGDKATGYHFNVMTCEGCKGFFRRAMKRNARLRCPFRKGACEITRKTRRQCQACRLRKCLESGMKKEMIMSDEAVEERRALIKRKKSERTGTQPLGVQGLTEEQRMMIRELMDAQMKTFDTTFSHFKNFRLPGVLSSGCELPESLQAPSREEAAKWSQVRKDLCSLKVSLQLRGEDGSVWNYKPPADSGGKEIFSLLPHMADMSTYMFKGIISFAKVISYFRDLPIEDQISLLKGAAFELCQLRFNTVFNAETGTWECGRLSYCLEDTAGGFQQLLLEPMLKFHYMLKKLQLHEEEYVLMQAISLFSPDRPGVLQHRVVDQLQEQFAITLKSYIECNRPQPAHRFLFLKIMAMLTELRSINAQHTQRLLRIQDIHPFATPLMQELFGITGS
Chain of Progesterone receptor (Homo sapiens) (P06401 whole entry, looked up): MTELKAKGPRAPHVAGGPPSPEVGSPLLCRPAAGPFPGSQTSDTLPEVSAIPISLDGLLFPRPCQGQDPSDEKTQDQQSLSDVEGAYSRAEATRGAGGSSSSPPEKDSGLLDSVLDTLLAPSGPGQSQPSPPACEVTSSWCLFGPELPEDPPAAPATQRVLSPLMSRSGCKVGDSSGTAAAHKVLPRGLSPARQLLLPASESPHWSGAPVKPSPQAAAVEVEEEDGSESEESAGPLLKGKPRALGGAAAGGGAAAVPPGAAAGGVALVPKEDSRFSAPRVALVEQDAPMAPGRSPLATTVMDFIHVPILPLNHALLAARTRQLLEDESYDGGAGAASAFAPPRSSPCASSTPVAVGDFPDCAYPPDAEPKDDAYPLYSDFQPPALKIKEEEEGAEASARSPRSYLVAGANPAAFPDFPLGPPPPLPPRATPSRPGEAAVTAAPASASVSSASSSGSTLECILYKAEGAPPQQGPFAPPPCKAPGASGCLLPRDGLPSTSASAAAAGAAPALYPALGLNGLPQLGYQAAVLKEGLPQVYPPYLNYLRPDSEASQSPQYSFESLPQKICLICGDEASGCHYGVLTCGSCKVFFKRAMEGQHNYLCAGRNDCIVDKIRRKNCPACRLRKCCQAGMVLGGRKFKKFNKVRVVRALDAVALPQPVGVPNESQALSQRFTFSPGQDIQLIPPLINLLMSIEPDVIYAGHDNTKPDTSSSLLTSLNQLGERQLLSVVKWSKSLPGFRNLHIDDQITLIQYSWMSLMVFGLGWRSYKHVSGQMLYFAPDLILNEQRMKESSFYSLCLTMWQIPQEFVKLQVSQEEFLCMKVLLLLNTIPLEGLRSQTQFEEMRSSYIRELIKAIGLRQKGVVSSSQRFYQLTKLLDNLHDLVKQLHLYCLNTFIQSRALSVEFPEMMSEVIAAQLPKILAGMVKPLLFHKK

Row | Structure (SMILES) | Potency [1] | Potency [2] | Potency [3] | Potency [4] | outcome [5] | outcome [6] | outcome [7] | outcome [8] | Potency [9] | Potency [10] | Potency [11] | Potency [12] | Potency [13] | Potency [14] | Potency [15] | Potency [16] | Potency [17]
1 | C#CCN1C(=O)COc2cc(F)c(N3C(=O)C4=C(CCCC4)C3=O)cc21 | inactive | inactive | inactive | inactive | inactive | inactive | inactive | inactive | inactive | inactive | inactive | inactive |  |  |  |  | 
2 | CC1COC2(c3ccccc3Cl)c3cc(Cl)ccc3NC(=O)CN12 (stereo unspecified) | inactive | inactive |  | inactive | inactive | inactive |  |  | inactive | inactive | inactive |  | inactive | inactive | 23.7 µM (active) |  | 
3 | CCCCOC(=O)[C@@H](C)Oc1ccc(Oc2ccc(C#N)cc2F)cc1 | inactive | inactive |  | inactive | inactive |  | inactive | inactive | inactive | inactive | inactive | inactive | inactive | inactive | inactive | inactive | inactive
4 | CSc1nc(N=[N+]=[N-])nc(NC(C)C)n1 | inactive | inactive |  | inactive | inactive | inactive | inactive | inactive | inactive | inactive | inactive |  | inactive | inactive | 61.1 µM (active) | inactive | inactive
5 | CC(C)CP(=S)(S)CC(C)C | inactive | inactive | 0.486 µM (active) | inactive | inactive | inactive | inactive | inactive | inactive |  |  |  |  |  | inactive |  | 48.6 µM (active)
6 | N#Cc1ccncc1 | inactive | inactive |  | inactive | inactive | inactive |  |  | inactive | inactive | inactive | inactive | inactive |  | inactive | inactive | inactive
7 | Fc1ccc(C2(Cn3cncn3)OC2c2ccccc2Cl)cc1 (stereo unspecified) | inactive | inactive |  |  | inactive | inactive | inactive | inactive |  | inactive | inactive | inactive |  | inactive |  | inactive | 
8 | N#CC(CCc1ccc(Cl)cc1)(Cn1cncn1)c1ccccc1 (stereo unspecified) | 61.1 µM (active) |  |  | 54.9 µM (active) |  |  |  |  |  | inactive | 48.6 µM (active) | inactive |  |  | 19.3 µM (active) | 30.6 µM (active) | 43.3 µM (active)
9 | CN/C(=N\[N+](=O)[O-])NCC1CCOC1 (stereo unspecified) | inactive |  |  | inactive | inactive | inactive | inactive | inactive | inactive | inactive | inactive |  | inactive | inactive |  | inactive | inactive
10 | CC(COc1ccc(Oc2ccccc2)cc1)Oc1ccccn1 (stereo unspecified) | inactive | inactive |  | inactive | inactive | inactive | inactive | inactive |  | inactive | inactive | inactive |  |  | 17.2 µM (active) |  | inactive
